# CYP2C19 act: increases human CYP2C19 enzyme activity | activation factor at 5 µM | recombinant CYP2C19, luciferin-H EGE luminescence; stronger effect = higher value; 0 = fully inhibited enzyme, 1 = untreated enzyme | 96,000 tested, under 10 active;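 active = activation factor of at least 2 at 5 µM in the primary screen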;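 note: 0 = wells with 2.5 mM tranylcypromine and 1 = vehicle-only wells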
# Target sequence (P33261 whole entry, looked up): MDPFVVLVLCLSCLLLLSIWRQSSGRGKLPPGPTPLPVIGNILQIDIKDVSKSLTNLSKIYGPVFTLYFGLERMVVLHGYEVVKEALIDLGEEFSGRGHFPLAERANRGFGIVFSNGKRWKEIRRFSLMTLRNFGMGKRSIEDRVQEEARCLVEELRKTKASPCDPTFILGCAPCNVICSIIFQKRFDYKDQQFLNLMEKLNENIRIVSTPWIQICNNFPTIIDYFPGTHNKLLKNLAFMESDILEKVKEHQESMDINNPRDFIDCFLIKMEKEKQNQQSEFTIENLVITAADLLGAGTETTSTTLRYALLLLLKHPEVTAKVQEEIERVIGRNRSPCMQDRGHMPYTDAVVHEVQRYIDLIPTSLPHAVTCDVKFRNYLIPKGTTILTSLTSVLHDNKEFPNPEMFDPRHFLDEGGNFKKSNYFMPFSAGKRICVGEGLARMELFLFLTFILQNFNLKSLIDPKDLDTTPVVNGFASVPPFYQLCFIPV
# CYP2C9 inh: inhibitors of human CYP2C9; P11712; AID 777; CYP2C9 Supersomes, luciferin-H conversion, luminescence; hit rate 20% among 96,000; inhibition, % at 5 µM;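 active = blocking of liver enzyme CYP2C9 beyond about 50% at 5 µM, limit read from the data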
# CYP2C19 inh: inhibitors of human CYP2C19; CYP2C19 Supersomes, luciferin-H EGE luminescence, 30 min; inhibition, % at 5 µM; hit rate 21% among 96,000;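 active = CYP2C19 inhibition above a set limit at 5 µM in the primary screen, cut at about 50% in these data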;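 note: plate controls were negative control wells for no effect and 2.5 mM tranylcypromine positive control for full effect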
# CYP2C9 activ: increases human cytochrome P450 2C9 activity; P11712; AID 1024; activation factor at 5 µM; hit rate 1.4% among 96,000; recombinant CYP2C9, luciferin-H conversion, luminescence; stronger effect = higher value; factor 1 = untreated enzyme, 0 = blocked;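 active = activation factor of 2 or more for CYP2C9 at a 5 µM dose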;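 note: 0 = sulfaphenazole-blocked wells and 1 = vehicle-only wells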
# * hit, by the source's call. Hits are enriched below; roughly 31% of the tested compounds scored in any of these assays.
SMILES,CYP2C19 act,CYP2C9 inh,CYP2C19 inh,CYP2C9 activ
CCCC(NS(=O)(=O)c1ccc(Br)cc1)C(=O)O (stereo not drawn),0.8,18,25,0.8
CSCC[C@H](NC(=O)OC(C)(C)C)c1nnc(SCC(N)=O)o1,0.9,-1,12,1
CCn1c(CCNC(=O)c2ccc(Cl)c(Cl)c2)nnc1SCCOc1ccc(OC)cc1,0.9,22,13,0.8
Cc1occc1-c1nnc(SCC(=O)Nc2ccc(F)cc2)n1Cc1ccccc1,0.7,72*,26,0.3
CCOc1ccc(NC(=O)CCN2CCN(S(=O)(=O)c3cc(Cl)ccc3OC)CC2)cc1,0,68*,96*,0.3
O=[N+]([O-])c1ccc(-c2ccc(/C=N/c3c(-c4ccco4)nc4ccccn34)o2)cc1,1,10,-3,0.9
CCCS(=O)(=O)n1nc(-c2ccc(OC)cc2)cc1N,0.1,87*,94*,0.1
CCn1nnnc1SCC(=O)c1ccc2c(c1)OCCO2,0.7,20,34,0.8
CCOc1cccc(/C(O)=C2/C(=O)C(=O)N(Cc3cccnc3)C2c2ccco2)c1 (stereo not drawn),0.9,65*,6,0.3
O=C(CN1CCC(n2nnc3cc(F)ccc32)CC1)N1CCc2ccccc2C1,0.5,14,52*,0.9
Cc1cccc(NC(=O)C2(C)CC3c4ccccc4C2c2ccccc23)c1 (stereo not drawn),1,14,-2,0.9
O=S(=O)(/N=C(/Nc1cccc2ccccc12)c1ccccc1)c1cccs1,0.1,84*,90*,0.2
Cc1noc(C)c1CSCC(=O)N1CCN(c2ccc([N+](=O)[O-])cc2)CC1,1,10,-4,0.9
O=C(O)CCCC(=O)NS(=O)(=O)c1ccc(Cl)cc1,1,12,-2,0.9
O=S(=O)(c1cccc(-c2nnc(SCc3nc4ccccc4s3)o2)c1)N1CCOCC1,0.5,50,51*,0.5
COc1ccccc1C1CC(c2ccc(Cl)cc2Cl)Nc2nc(N)nn21 (stereo not drawn),0.2,39,83*,0.6
CCN(CC)CCNC(=O)Cc1c(C(=O)O)n(C)c2ccccc12,1.1,-11,-12,1.1
Cc1ccc(NS(=O)(=O)c2cc(C(=O)NCCSc3ccc(C)cc3)ccc2C)cc1,0.3,78*,67*,0.2
Cc1ccc(S(=O)(=O)N2CCC(C(=O)Nc3nnc(C45CC6CC(CC(C6)C4)C5)s3)CC2)cc1,0.9,-5,14,1.1
CS(=O)(=O)c1ccc2nc(NC3(C(F)(F)F)N=C4SCCN4C3=O)sc2c1 (stereo not drawn),0.9,92*,6,0.1
CCCCNC(=O)COC(=O)c1cc(C)nc2ccccc12,0.3,-160,75*,2.6*
CN(C(=O)COC(=O)c1ccc2c(c1)OCO2)C1CCS(=O)(=O)C1 (stereo not drawn),1.1,-21,-10,1.2
CSc1nsc(SCC(=O)Nc2cccc(C(C)=O)c2)n1,0.7,51*,32,0.5
O=C(Nc1nc(-c2ccc(S(=O)(=O)N3CCCC3)cc2)cs1)c1cccs1,0.7,62*,33,0.4
O=S(=O)(NCCSc1nnc(-c2ccco2)n1-c1ccccc1)c1ccccc1,0.2,83*,76*,0.2
SMILES,CYP2C19 act,CYP2C9 inh,CYP2C19 inh,CYP2C9 activ
COc1ccc(C(=O)Oc2ccc3c(c2)OCO3)cc1OC,1,3,-1,1
CC(C)(C)c1ccc(C(=O)NC(Cc2ccccc2)C(=O)O)cc1 (stereo not drawn),1,8,1,0.9
CCC(NS(=O)(=O)c1ccc(C)cc1)C(=O)N1CCN(c2ccccn2)CC1 (stereo not drawn),0.7,6,27,0.9
Cc1ccc(/C=N/NC(=O)Cn2cnc3ccccc32)o1,0.9,13,7,0.9
Cc1csc(NC(=O)c2cccc(Cn3nc(C)c(Br)c3C)c2)n1,0.1,90*,93*,0.1
Cc1ccc(-c2ncccc2OC(=O)C23CC4CC(CC(C4)C2)C3)cc1,1.1,-9,-6,1.1
CCN(CC)S(=O)(=O)c1ccc(Oc2ccccc2)cc1,0.7,66*,28,0.3
COC(=O)C1=C(CSc2nnnn2C)NC(=O)NC1c1cc(C)ccc1C (stereo not drawn),0.7,38,33,0.6
O=c1[nH]nc(Cc2ccc(-c3ccccc3Cl)o2)c2ccccc12,0.9,7,10,0.9
Cc1ccc(Cl)cc1Nc1nc(-c2sc(NC(=O)c3ccccc3)nc2C)cs1,0.5,77*,52*,0.2
CCn1c(COc2ccc(=O)n(-c3ccccc3)n2)nnc1SCc1ccc(C)cc1,0.8,44,16,0.6
CNc1nc(SC)nc2ccsc12,0.6,-130,37,2.3*
CNc1ccc(OC(F)F)cc1C(=O)c1ccccc1,0.6,14,43,0.9
CC(C)C(=O)Nc1nnn(C)n1,1,-1,0,1
Cc1nc2c(-c3ccc(F)cc3)c(C)nn2c(C)c1CCC(=O)N1CCC(Cc2ccccc2)CC1,0.7,51*,30,0.5
Cc1ccc(-c2noc(CCC(=O)NCc3ccco3)n2)cc1,0.9,47,13,0.5
O=C(NCc1ccccc1)C(c1ccncc1)N(C(=O)c1csnn1)C1CC1 (stereo not drawn),0.6,16,45,0.8
O=C1OCc2cc(NC(=O)C3CCCCC3)ccc21,0.8,19,22,0.8
COc1cc(/C=C(\NC(=O)c2ccccc2)C(=O)Nc2cccc(O)c2)c([N+](=O)[O-])cc1OC,0.9,27,6,0.7
CCC(C(=O)c1ccc(O)cc1)c1ccccc1 (stereo not drawn),0.5,-29,52*,1.3
COc1cc2c(cc1NC(=O)COC(=O)Cn1cnc3ccccc31)oc1ccccc12,0.6,61*,40,0.4
CC(C)=CCC(C)(C)C1OCCN1C(=O)c1ccccc1 (stereo not drawn),0.3,44,71*,0.6
Cc1ccc(OCC(=O)N/N=C/c2ccc([N+](=O)[O-])o2)cc1,1,-13,-3,1.1
Cn1nc(CC(=O)Nc2ccc3c(c2)OCCO3)c2ccccc2c1=O,1.1,-25,-8,1.2
CCSc1nnc(NC(=O)CCNS(=O)(=O)c2cc(Br)cnc2N)s1,0.6,62*,43,0.4
SMILES,CYP2C19 act,CYP2C9 inh,CYP2C19 inh,CYP2C9 activ
CCOc1ccc(Nc2nc(Cc3nnc(SCC(=O)NCc4ccco4)n3CC)cs2)cc1,0.7,55*,35,0.4
CCOc1ccc(NC(=O)CSCc2cnn(-c3ccccc3)c2-n2cccc2)cc1,0,94*,98*,0.1
O=C(Cc1cccs1)Nc1nc(-c2ccc(F)cc2F)cs1,0.8,56*,18,0.4
CC(C)N(C(=O)COc1ccc(Br)cc1Cl)C(C)C,0.1,60*,94*,0.4
Cc1ccc(-c2ccc(C3C(C#N)=C(N)Oc4n[nH]c(C)c43)o2)cc1 (stereo not drawn),0.9,38,14,0.6
COc1cc(CC(=O)Oc2ccc3c(c2)OCO3)cc(OC)c1OC,1.2,-18,-17,1.2
CN1Cc2cc(C(=O)c3cc(Cl)cc(CSc4ncccn4)c3O)cnc2NC1=O,1,32,5,0.7
CCCn1c(-c2cccs2)nc2ccccc21,0.7,3,30,1
COc1cccc(-n2nnnc2SCC(=O)Nc2cccc(C)n2)c1,0.7,-64,25,1.6
CC(=O)Nc1cccc(NC(=O)C2CC(=O)N(c3ccc(C)cc3)C2)c1 (stereo not drawn),0.3,68*,72*,0.3

# Screening data (PubChem BioAssay)
